Measurements published in PubChem BioAssay AID720518 (National Center for Advancing Translational Sciences (NCATS), 2013).
Records with an inconclusive call do not appear. A call without a number means that no potency is given here. Activity calls are given as the source filed them. Calls follow the shape of the full dose curve.

Assay: qHTS for Inhibitors of Cell Surface uPA Generation: Wild-type Protective Antigen (WT-PrAg) Counterscreen for Cherry-picked Compounds
Details: cells, WT protective antigen toxicity counterscreen; series mostly up to 115 µM
Potency is read from the fitted curve at half-maximal effect.

SMILES | Potency
COc1ccc(Nc2nc(-c3ccccc3)c(C(=O)Nc3cccnc3)s2)cc1 | inactive
Cc1cc(C)nc(NC(=O)CSc2nccc(C)n2)n1 | inactive
COc1ccc(C2=C/C(=C\c3ccccc3OC(C)=O)C(=O)O2)cc1 | inactive
CC(C)C(NC(=O)Cc1ccccc1)C(=O)N1CCN(c2cccc(Cl)c2)CC1 (stereo not given) | inactive
Cc1ccc(C(=O)COc2cc(O)c3c(=O)cc(-c4ccccc4)oc3c2)cc1 | inactive
Cc1ccc(S(=O)(=O)N(C)c2ccc(OC(=O)c3ccc(=O)[nH]c3)cc2)cc1 | inactive
C[C@@]12C(=O)N(CC3CCCO3)CC(=O)N1[C@H]1c3cc(Cl)ccc3OC[C@@H]1[C@@H]2c1ccccc1 (stereo not given in full) | inactive
COc1cccc(NC(=O)c2nnn(CC(=O)Nc3cc(C)cc(C)c3)c2N)c1 | inactive
COc1ccccc1C(=O)NCCC(=O)NCC(c1ccc(F)cc1)N1CCOCC1 (stereo not given) | inactive
Cc1ccc(S(=O)(=O)NC(=O)Nc2nccs2)cc1 | inactive
CCCCn1c(-c2cccnc2)nc2cc3[nH]c(=O)c(C(C)C)nc3cc21 | inactive
O=C(O)CSc1nnc(COc2ccccc2)n1-c1ccccc1 | inactive
COc1ccc(C2C(C(=O)c3ccc(C)o3)=C(O)C(=O)N2CC2CCCO2)cc1OC (stereo not given) | inactive
Cc1cccc(CNc2ccc(C(CC(N)=O)NC(=O)c3cccc(Br)c3)cc2[N+](=O)[O-])c1 (stereo not given) | inactive
C=CCn1c(SCCN2C(=O)c3ccccc3C2=O)nc2scc(-c3ccc(F)cc3)c2c1=O | inactive
CC(C(=O)Nc1nccs1)c1ccc([N+](=O)[O-])cc1 (stereo not given) | inactive
Cc1nnc2ccc(-c3ccc(NS(=O)(=O)c4ccc(Cl)s4)cc3)nn12 | inactive
O=C1C[C@@H]2CCN3C(=O)CCC[C@@H]([C@H]23)[C@H]1Cc1ccccc1 | inactive
CCSC1=NCCN1S(=O)(=O)c1ccc(Cl)cc1 | inactive
CCOCCCn1c(SCC(=O)Nc2oc(C)c3c(C)n[nH]c(=O)c23)nc2ccccc2c1=O | inactive

SMILES | Potency
CC1CCCN(C(=O)c2ccc(CNc3c(N4CCCCC4)c(=O)c3=O)cc2)C1 (stereo not given) | inactive
CCS(=O)(=O)N1CCC(C(=O)NCc2ccc(OC)cc2OC)CC1 | inactive
CNC(=O)[C@@H]1CCC(=O)N1 | inactive
CS(=O)(=O)c1ccc(Cl)c(NC(=O)COC(=O)CNC(=O)c2cccs2)c1 | inactive
O=C(Nc1ccc(Cl)cc1)Nc1nnc(-c2ccncc2)s1 | inactive
COc1ccc(C(=O)CC(=O)C(=O)Nc2ccccc2)cc1 | inactive
CCN(CC)CCNC(=O)/C(=C/c1cn(CC)c2ccccc12)NC(=O)c1cc(OC)c(OC)c(OC)c1 | inactive
O=C1C=CC(O)(c2cc(=O)c3c(O)cc(O)cc3o2)C=C1 | 16.5 µM (active)
Cn1cc(SCC(=O)Nc2nccs2)c2ccccc21 | inactive
COc1ccc(CCNC(=O)COC(=O)CNS(=O)(=O)c2ccc(SC)c([N+](=O)[O-])c2)cc1 | inactive
CC(=O)c1ccc(NC(=O)CN2CCN(c3ccccc3)CC2)cc1 | inactive
COc1ccc(CC(=O)Nc2nc(C)cs2)cc1OC | inactive
O=C(CN1CCN(Cc2ccc(Cl)cc2)C1=O)NCc1cccs1 | inactive
O=c1ccc(S(=O)(=O)N2CCCC2)c[nH]1 | inactive
O=C(O)CCCC(=O)NCCCCc1ccccc1 | inactive
CC1CC(C)(C)Nc2ccc(N=O)cc21 (stereo not given) | inactive
O=C(NNC(=O)c1ncc(Cl)c(Cl)c1Cl)c1ccc(F)cc1 | inactive
COc1cc(/C=N/NC(=O)c2cc(-c3ccco3)nc3ccccc23)cc(OC)c1O | inactive
O=C(Nc1ccc(NC(=O)c2ccco2)c(Cl)c1)c1ccccc1 | inactive
O=C(CSC1=NS(=O)(=O)c2ccccc2N1)Nc1nccs1 | inactive
